Compounds without any hit were thinned out: in the full panel of roughly 79,000, 15% have a hit. Values without a mark were called inactive. Activity calls are given as the source filed them. Rule as the data show it: active = growth inhibition above about 70%; inactive = the rest.

We go through 21 molecules from PubChem BioAssay (NCI).

The nature of assay [1]: NCI Yeast Anticancer Drug Screen. Data for the rad50 strain (AID 155).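 Also: 0% = growth of vehicle-only cultures of the same strain.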 The note with it: S. cerevisiae rad50 strain growth inhibition; at 50.0 µM; stronger effect = higher value. In short, it runs like this: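 Inhibition values express reduced yeast growth in compound-treated cultures relative to vehicle-treated controls.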
Assay [2] can be described thus: NCI Yeast Anticancer Drug Screen. Data for the mec2-1 strain (AID 157). The note with it: S. cerevisiae mec2-1 strain, at 50.0 µM, stronger effect = higher value. Summed up: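 Each compound was tested on mec2-1 yeast, a strain altered in DNA damage repair or cell cycle control. Growth inhibition is reported relative to vehicle.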
The nature of assay [3]: NCI Yeast Anticancer Drug Screen. Data for the sgs1 mgt1 strain (AID 161).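 Also: 0% = growth of cultures given vehicle only.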 The note with it: S. cerevisiae sgs1 mgt1 strain, at 50.0 µM, stronger effect = higher value. Summed up:
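Genetically altered yeast, compound exposure, growth inhibition relative to vehicle.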

A short description of assay [4]: NCI Yeast Anticancer Drug Screen. Data for the cln2 rad14 strain (AID 165).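 Also: 0% = growth equal to vehicle treated cultures.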 The following applies: S. cerevisiae cln2 rad14 strain, at 50.0 µM, stronger effect = higher value. Summed up:
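Test compounds were added to cln2 rad14 yeast cultures; inhibition of growth was then determined by comparison with vehicle treatment.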

A short description of assay [5]: NCI Yeast Anticancer Drug Screen. Data for the bub3 strain (AID 167). The note with it: S. cerevisiae bub3 mutant strain, at 50.0 µM, stronger effect = higher value. Summed up: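 Steps: expose the mutant yeast strain to compound; grow alongside vehicle-treated cultures; measure growth; express inhibition against the vehicle cultures.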
The nature of assay [6]: NCI Yeast Anticancer Drug Screen. Data for the mlh1 rad18 strain (AID 175). The following applies: S. cerevisiae mlh1 rad18 strain growth inhibition; at 50.0 µM; stronger effect = higher value. In short, it runs like this:
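Inhibition values reflect reduced growth of mutant yeast versus vehicle-treated controls following compound exposure; the mutations affect DNA damage repair.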

With `CCN(CC)/[N+]([O-])=N/OC`, the growth inhibition is -13.6% in assay [1]; -0.3% in assay [2]; 10.9% in assay [3]; 13.4% in assay [4]; 10.3% in assay [5]; 1.35% in assay [6].

On to `CCCOS(=O)(=O)O`, for which the growth inhibition is -13.7% in assay [1]; -15.1% in assay [2]; 1.7% in assay [3]; 7% in assay [4]; 6.65% in assay [5]; 15.2% in assay [6].

As for `O=C(C[n+]1cccc2cccc(O)c21)c1ccc2ccccc2c1`, the growth inhibition in assay [1] was 6.6%; in assay [2] it was 7.6%; in assay [3], 18.8%; in assay [4], 26.6%; in assay [5], 1.15%; in assay [6] it was 2.7%.

Consider `FC(F)(F)c1ccc2c(c1)N(CCCN1CCN(CCN3CCCCC3)CC1)c1ccccc1S2`, for which the growth inhibition was 88.9% (active) in assay [1]; 46% in assay [2]; 89% (active) in assay [3]; 27.2% in assay [4]; 87.4% (active) in assay [5]; 91.8% (active) in assay [6].

In the case of `CC(=O)Oc1cccc2c1ccc1nonc12`, the growth inhibition is 1.75% in assay [1]; 0.35% in assay [2]; -2.2% in assay [3]; -49.8% in assay [4]; -11.4% in assay [5]; -3% in assay [6].

As for `c1ccc(CNC(Cc2ccccc2)c2ccc(OCc3ccccc3)cc2)cc1` (stereo unspecified), the growth inhibition in assay [1] was -15.2%; in assay [2], -17.6%; in assay [3], 4%; in assay [4], 11.8%; in assay [5], -10.2%; in assay [6], -10.6%.

In the case of `CC(C)C(=O)N(C(C)C)C(C)C`, the growth inhibition in assay [1] was 25.2%; in assay [2], 12.5%; in assay [3], 8.5%; in assay [4] it was -21.6%; in assay [5] it was -0.55%; in assay [6], 38%.

Turning to `CC1=CC(C)(C)NC(=S)N1c1ccccc1O`, the growth inhibition is -0.95% in assay [1]; 25.6% in assay [2]; 15.3% in assay [3]; -16.4% in assay [4]; 41.8% in assay [5]; 41% in assay [6].

As to `O=c1c(-c2ccc(O)cc2)coc2cc(O)cc(O)c12`, the growth inhibition was 8.85% in assay [1]; -6.15% in assay [2]; 18.1% in assay [3]; 3.65% in assay [4]; 11.4% in assay [5]; 5% in assay [6].

For the molecule `O=C1CN(c2ccccc2)Cc2nc(Cl)ccc2N1`, the growth inhibition was 39.9% in assay [1]; 7.45% in assay [2]; 24.4% in assay [3]; 17.4% in assay [4]; 3.55% in assay [5]; 72.5% (active) in assay [6].

On to `COc1c(C)c(C)c(OC(C)=O)c(C)c1Br`, for which the growth inhibition is -10.2% in assay [1]; -4.9% in assay [2]; -1.95% in assay [3]; -3.1% in assay [4]; -2.1% in assay [5]; -9.3% in assay [6].

As for `N#CC1(Cc2ccccc2)c2ccccc2-c2ccccc21`, the growth inhibition is 34.2% in assay [1]; 27.8% in assay [2]; 28.8% in assay [3]; 1.85% in assay [4]; 24.9% in assay [5]; 45% in assay [6].

Consider `CC(O)CN1CCN(CC(C)O)C(C)C1` (stereo unspecified), for which the growth inhibition in assay [1] is -10.1%; in assay [2], 1.65%; in assay [3] it was 0%; in assay [4] it was 1.35%; in assay [5] it was -7.2%; in assay [6], 4.75%.

Turning to `O=C1c2ccccc2C(=O)N1C[P+](c1ccccc1)(c1ccccc1)c1ccccc1`, the growth inhibition was 41.9% in assay [1]; 28.8% in assay [2]; 32.4% in assay [3]; 16.2% in assay [4]; 2.25% in assay [5]; 12.4% in assay [6].

`Cc1cc(=O)[nH]c2nc(N)ccc12`: the growth inhibition is -9.5% in assay [1]; -8.25% in assay [2]; 11.7% in assay [3]; -24.9% in assay [4]; 7.8% in assay [5]; -18.9% in assay [6].

With `CCCCCCCCC(=O)c1ccc(N=Nc2ccc(OCC)cc2)cc1`, the growth inhibition was -6% in assay [1]; 12.9% in assay [2]; -5.5% in assay [3]; -8.55% in assay [4]; 3.15% in assay [5]; -14.8% in assay [6].

Take `O=S1(=O)c2ccccc2N(O)C2=NCCN21`: the growth inhibition in assay [1] was -50.1%; in assay [2] it was -46.7%; in assay [3], -65.8%; in assay [4], -6.35%; in assay [5] it was -30.9%; in assay [6], -33.9%.

In the case of `COc1c2c(cc3nc4ccccc4nc13)CCC(C(C)(C)O)C2` (stereo unspecified), the growth inhibition was 17.9% in assay [1]; -10.2% in assay [2]; -3.45% in assay [3]; 3.9% in assay [4]; -0.7% in assay [5]; 6.3% in assay [6].

Take `CCOC(=O)c1nc2cc(N3CCOCC3)c(F)cc2[nH]c1=O`: the growth inhibition was 16.9% in assay [1]; 23.6% in assay [2]; 23.2% in assay [3]; 3.45% in assay [4]; 28.2% in assay [5]; 34% in assay [6].

Take `N#CCCCCCCO`: the growth inhibition in assay [1] was 14.6%; in assay [2], -20.6%; in assay [3], 11.4%; in assay [4], 15.4%; in assay [5] it was 5.35%; in assay [6] it was 17.5%.

As to `Cc1cc([N+](=O)[O-])ccc1N=Nc1ccc([N+](=O)[O-])cc1C`, the growth inhibition in assay [1] was -0.6%; in assay [2], -1.9%; in assay [3], 1.2%; in assay [4], -49.1%; in assay [5] it was 5.4%; in assay [6] it was -8.65%.
